Experimental data as given in PubChem BioAssay AID720597 (Broad Institute, 2013).
Potency and affinity values are given separately. Values without a mark were called inactive.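 How the source made its calls: active means fitted half-maximal dose no more than twice the top valid tested dose, for compounds that lower signal; inconclusive means fit invalid, or curve flat with activity between -70 and -30; inactive means potency past limit, curve flat within ±30, or signal increasing.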

These compounds were tested against NAD-dependent protein deacylase sirtuin-5, mitochondrial (Homo sapiens) (UniProt Q9NXA8) (assay: SIRT5 deacylase inhibitors, dose response, biochemical, fluorescence imaging, cherry-pick, set 6 (AID 720597;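 further: lower AMC signal can also come from blocking the trypsin step; 0% = median of neutral control wells and -100% = median of positive control wells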)). Details: Purified SirT5, succinyl-peptide-AMC/trypsin fluorescence; series mostly up to 15 µM; activity change, negative = inhibition: at the top concentration.
NAD-dependent protein deacylase sirtuin-5, mitochondrial (Homo sapiens), sequence (Q9NXA8 whole entry, looked up): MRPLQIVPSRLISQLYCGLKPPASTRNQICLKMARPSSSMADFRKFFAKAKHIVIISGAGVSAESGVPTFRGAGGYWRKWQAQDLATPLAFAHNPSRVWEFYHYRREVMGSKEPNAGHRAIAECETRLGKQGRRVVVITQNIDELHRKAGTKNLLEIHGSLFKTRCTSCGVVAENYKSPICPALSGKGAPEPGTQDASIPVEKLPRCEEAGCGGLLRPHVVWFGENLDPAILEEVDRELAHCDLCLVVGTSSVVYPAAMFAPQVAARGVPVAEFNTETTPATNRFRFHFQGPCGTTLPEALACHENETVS
`C[C@@H]1CN([C@@H](C)CO)C(=O)c2cccc(NC(=O)CCCCCC(=O)Nc3ccccc3N)c2O[C@H]1CN(C)Cc1ccc(-c2ccccc2)cc1` was tested, and the “activity change, negative = inhibition” value was -19.2%.
`COc1ccccc1-c1ccc2c(c1)O[C@H](CN(C)S(=O)(=O)c1ccc(F)cc1)[C@H](C)CN([C@H](C)CO)S2(=O)=O` was tested, and the “activity change, negative = inhibition” value was -19.5%.
With `C[C@H]1CN([C@@H](C)CO)C(=O)c2cc(NC(=O)C3CCCCC3)ccc2O[C@@H]1CN(C)CC1CC1` the “activity change, negative = inhibition” value was -28.9%.
In the case of `C[C@H](CO)N1C[C@H](C)[C@H](CN(C)Cc2cccc(C(F)(F)F)c2)OCc2ccccc2-c2ccccc2C1=O`, the “activity change, negative = inhibition” value is reported as -13.7%.
`COc1ccccc1-c1ccc2c(c1)O[C@@H](CN(C)S(=O)(=O)c1ccc(F)cc1)[C@@H](C)CN([C@@H](C)CO)S2(=O)=O` was tested, and the “activity change, negative = inhibition” value was -7.03%.
`C[C@@H]1CCCCO[C@@H](CN(C)Cc2ccc(C(F)(F)F)cc2)[C@H](C)CN([C@H](C)CO)C(=O)c2cc(NS(=O)(=O)c3ccccc3)ccc2O1` was tested, and the “activity change, negative = inhibition” value was -0.747%.
In the case of `CC(C)C#Cc1cnc2c(c1)C(=O)N([C@H](C)CO)C[C@@H](C)[C@H](CN(C)C(=O)CN1CCOCC1)O2`, the “activity change, negative = inhibition” value is reported as -20.8%.
With `CO[C@@H](CN(C)Cc1ccc2c(c1)OCO2)[C@@H](C)CN(C(=O)Nc1ccc(F)cc1)[C@H](C)CO` the “activity change, negative = inhibition” value was -0.984% [at 16 µM].
For `Cc1ccc(-c2ccc3c(c2)O[C@@H](CN(C)Cc2ccccc2)[C@@H](C)CN([C@@H](C)CO)S3(=O)=O)cc1`, the “activity change, negative = inhibition” value was -12.1%.
With `C[C@@H]1CCCCO[C@@H](CN(C)Cc2ccc(Cl)c(Cl)c2)[C@H](C)CN([C@@H](C)CO)C(=O)c2cc(NS(=O)(=O)c3cccs3)ccc2O1` the “activity change, negative = inhibition” value was 14.7%.
`C[C@H]1CN([C@@H](C)CO)C(=O)c2cc(C#CCN(C)C)cnc2O[C@@H]1CN(C)Cc1ccncc1` was tested, and the “activity change, negative = inhibition” value was -24.8%.
With `COc1cc2c(cc1OC)CN(C(=O)[C@@H]1[C@H]3C(=O)O[C@H](c4ccccc4)[C@H](c4ccccc4)N3[C@H](c3ccc(OCCO)cc3)[C@@]13C(=O)Nc1ccc(C#CCNC(N)=O)cc13)CC2` the “activity change, negative = inhibition” value was -12.1%.
In the case of `CCCC#Cc1ccc2c(c1)O[C@H](CN(C)C(=O)c1ccccc1F)[C@@H](C)CN([C@@H](C)CO)S2(=O)=O`, the “activity change, negative = inhibition” value is reported as -29.6%.
For `C[C@@H](O)C#Cc1ccc([C@@H]2[C@H]3CN(C(=O)c4cccc(F)c4)CCCCN3[C@H]2CO)cc1`, the “activity change, negative = inhibition” value was -5.1%.
`COc1ccc(C#Cc2ccc([C@@H]3[C@H](CO)N4C(=O)CN(C(=O)c5cccnc5)C[C@@H]34)cc2)cc1` was tested, and the “activity change, negative = inhibition” value was -0.496%.
In the case of `COc1ccc(S(=O)(=O)Nc2ccc3c(c2)C(=O)N([C@@H](C)CO)C[C@@H](C)[C@@H](CN(C)Cc2ccc(C(F)(F)F)cc2)OCCCC[C@@H](C)O3)cc1`, the “activity change, negative = inhibition” value is reported as -5.76%.
In the case of `O=S(=O)(NC[C@@H]1CC[C@H]2[C@H](CN2Cc2cccc(-c3ccccn3)c2)O1)c1ccccc1`, the “activity change, negative = inhibition” value is reported as 1.68%.
With `C[C@H]1CCCCO[C@H](CN(C)Cc2ccc(C(F)(F)F)cc2)[C@@H](C)CN([C@@H](C)CO)C(=O)c2cc(NS(=O)(=O)c3ccccc3)ccc2O1` the “activity change, negative = inhibition” value was 0.872%.
In the case of `CN1c2ccc(-c3ccc(F)cc3)cc2[C@@H]2[C@@H](CCN2C(=O)c2ccncc2)[C@@H]1CO`, the “activity change, negative = inhibition” value is reported as -11.8%.
`C[C@@H]1CN([C@H](C)CO)C(=O)Cc2cc(NS(=O)(=O)c3ccccc3)ccc2O[C@H]1CN(C)Cc1ccc(Cl)c(Cl)c1` was tested, and the “activity change, negative = inhibition” value was -4.25%.
`C[C@H]1CN([C@@H](C)CO)C(=O)c2cc(NC(=O)CCC(F)(F)F)ccc2O[C@H]1CN(C)Cc1ccc(C(F)(F)F)cc1` was tested, and the “activity change, negative = inhibition” value was -26.3%.
With `C[C@H](O)C#Cc1ccc2c(c1)O[C@H](CN(C)Cc1ccc(-c3ccccc3)cc1)[C@@H](C)CN([C@@H](C)CO)S2(=O)=O` the “activity change, negative = inhibition” value was -4.29% [at 7.5 µM].
With `O=C(NCC[C@@H]1CC[C@H](NS(=O)(=O)c2cccc(F)c2)[C@@H](CO)O1)C1CCOCC1` the “activity change, negative = inhibition” value was 15.4%.
For `O=C(C1CCOCC1)N1CC2(C1)[C@@H](c1ccccc1)[C@@H](CO)N2CCC(F)(F)F`, the “activity change, negative = inhibition” value was -9.4%.
In the case of `CC(C)CC#Cc1ccc2c(c1)O[C@@H](CN(C)C(=O)NC1CCCC1)[C@H](C)CN([C@H](C)CO)S2(=O)=O`, the “activity change, negative = inhibition” value is reported as -5.15%.
For `O=C(CCN1CCCCC1)N[C@@H]1CC[C@@H](CC(=O)N2CCC(Cc3ccccc3)CC2)O[C@H]1CO`, the “activity change, negative = inhibition” value was 0.115%.
In the case of `CNC[C@H]1Oc2ccc(NC(=O)Nc3ccc(F)cc3)cc2CC(=O)N([C@@H](C)CO)C[C@H]1C`, the “activity change, negative = inhibition” value is reported as 32.5%.
With `COc1ccc(S(=O)(=O)Nc2ccc3c(c2)C(=O)N([C@@H](C)CO)C[C@@H](C)[C@@H](CN(C)Cc2ccc(Oc4ccccc4)cc2)O3)cc1` the “activity change, negative = inhibition” value was -0.798%.
With `COCC(=O)Nc1ccc2c(c1)OC[C@H](C)N(CC1CC1)C[C@@H](C)[C@@H](OC)CN(C)C2=O` the “activity change, negative = inhibition” value was 13.3%.
For `Cc1noc(C)c1S(=O)(=O)Nc1ccc2c(c1)C(=O)N([C@@H](C)CO)C[C@@H](C)[C@H](CN(C)Cc1ccc(Cl)c(Cl)c1)OCCCC[C@@H](C)O2`, the “activity change, negative = inhibition” value was 17%.
With `CCCc1c(C)nc2ccc(Br)cc2c1SCCC(=O)O` the “activity change, negative = inhibition” value was -14.8% [at 13.5 µM].
In the case of `O=C(NCC[C@H]1CC[C@H](NC(=O)C2CC2)[C@H](CO)O1)c1cc(Cl)cc(Cl)c1`, the “activity change, negative = inhibition” value is reported as 25.4%.
`C[C@H](O)C#Cc1ccc2c(c1)O[C@H](CN(C)Cc1ccc(-c3ccccc3)cc1)[C@H](C)CN([C@H](C)CO)S2(=O)=O` was tested, and the “activity change, negative = inhibition” value was -26.1%.
In the case of `Cc1ccccc1S(=O)(=O)N1CCCCN2[C@H](CO)[C@@H](c3ccc(-c4ccccc4)cc3)[C@H]2C1`, the “activity change, negative = inhibition” value is reported as -17.2%.
With `CC(C)NC(=O)N(C)C[C@H]1Oc2ccc(NC(=O)Cc3ccccc3)cc2C(=O)N([C@H](C)CO)C[C@@H]1C` the “activity change, negative = inhibition” value was 8.2%.
For `CN(C)C(=O)[C@H]1[C@H](CO)[C@H]2Cn3c(ccc(-c4ccc(F)cc4)c3=O)[C@@H]1N2CCc1ccccc1`, the “activity change, negative = inhibition” value was 8.22%.
For `COc1ccc(S(=O)(=O)N(C)C[C@@H]2OCCCC[C@H](C)Oc3ccc(NS(=O)(=O)c4ccc(C)cc4)cc3C(=O)N([C@H](C)CO)C[C@H]2C)cc1`, the “activity change, negative = inhibition” value was -12.7%.
For `Cc1noc(C)c1S(=O)(=O)Nc1ccc2c(c1)C(=O)N([C@@H](C)CO)C[C@H](C)[C@@H](CN(C)Cc1ccc(C(F)(F)F)cc1)OCCCC[C@@H](C)O2`, the “activity change, negative = inhibition” value was -32.6% [at 16 µM].
With `CC(C)CC#Cc1ccc2c(c1)O[C@H](CN(C)C(=O)CC1CC1)[C@@H](C)CN([C@@H](C)CO)S2(=O)=O` the “activity change, negative = inhibition” value was 5.03%.
